# Reference: the supplement of paper PMC8728848
# The sample as a whole holds a higher share of the strongest signals than the screen did.
# B1: GS7807H-bfa-490-18-490 (Bacteroides fragilis) (protein)
# chain: GNLEEMNIDPDNATQTHPKLLLTQICMNAFKRGTDGMYATKKVIQADGESADQYYKWTRGSFGYYDNLRNVQKMGEEAERVNAPVYTALTKFFRAYYFYELTLRFGDIPYSQALKGEKEEIYTPEYDAQEDVFAGILQELREADEILANDASVIDGDIIYNGNSTQWRKLINSFRLKVLMTLSNHTTVGNINIASEFKNIATNSPLMNSLADNGQLVYLDQQGNRYPQFNAQWSGYYMDDTFIQRMRERRDPRLFIFSAQTNKGKTEGKPIDDFSSYEGGDPAAPYSDAIIKVSEGTISPINDRFRTDPIVEPTMLMGYAELQQILAEAVVRGWISGNAQTYYEKGIRASFSFYETHAKDYAGYLNENAVAQYLKEPLVDFTQASGTEEQIERIIMQKYLVTFYQGNWDSFYEQLRTGYPDFRRPAGTEIPKRWMYPQGEYDNNGTNVETAITRQFGAGNDKINQATWWQKKS
# What was measured:
# Experiment in all cases: glycan array binding signal (z-score within array); higher = stronger binding
# Settings in all cases: glycan notation: IUPAC condensed, linker removed
# [1] = target: Gal(b1-4)GlcNAc(b1-3)Gal(b1-4)GlcNAc(b1-3)Gal(b1-4)GlcNAc(b1-2)Man(a1-3)[Gal(b1-4)GlcNAc(b1-3)Gal(b1-4)GlcNAc(b1-3)Gal(b1-4)GlcNAc(b1-2)Man(a1-6)]Man(b1-4)GlcNAc(b1-4)GlcNAc
# In short: (§1)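 From the Consortium for Functional Glycomics database, 3228 arrays were curated, keeping only those whose protein sequence was available. Binding is given as a within-array Z-score averaged across arrays sharing a protein sequence and across linkers. Negative Z-scores can be read as non-binding.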
# [2] = target: Gal(b1-4)GlcNAc(b1-3)Gal(b1-4)GlcNAc(b1-3)Gal(b1-4)GlcNAc(b1-3)Gal(b1-4)GlcNAc(b1-2)Man(a1-3)[Gal(b1-4)GlcNAc(b1-3)Gal(b1-4)GlcNAc(b1-3)Gal(b1-4)GlcNAc(b1-3)Gal(b1-4)GlcNAc(b1-2)Man(a1-6)]Man(b1-4)GlcNAc(b1-4)[Fuc(a1-6)]GlcNAc
# In short: as §1
# [3] = target: Gal(b1-4)GlcNAc(b1-3)Gal(b1-4)GlcNAc(b1-3)Gal(b1-4)GlcNAc(b1-3)Gal(b1-4)GlcNAc(b1-2)[Gal(b1-4)GlcNAc(b1-3)Gal(b1-4)GlcNAc(b1-3)Gal(b1-4)GlcNAc(b1-3)Gal(b1-4)GlcNAc(b1-6)]Man(a1-6)[Gal(b1-4)GlcNAc(b1-3)Gal(b1-4)GlcNAc(b1-3)Gal(b1-4)GlcNAc(b1-3)Gal(b1-4)GlcNAc(b1-2)Man(a1-3)]Man(b1-4)GlcNAc(b1-4)[Fuc(a1-6)]GlcNAc
# In short: as §1
# [4] = target: Gal(b1-4)GlcNAc(b1-3)Gal(b1-4)GlcNAc(b1-3)Gal(b1-4)GlcNAc(b1-3)Gal(b1-4)GlcNAc(b1-3)Gal(b1-4)GlcNAc(b1-2)Man(a1-3)[Gal(b1-4)GlcNAc(b1-3)Gal(b1-4)GlcNAc(b1-3)Gal(b1-4)GlcNAc(b1-3)Gal(b1-4)GlcNAc(b1-3)Gal(b1-4)GlcNAc(b1-2)Man(a1-6)]Man(b1-4)GlcNAc(b1-4)GlcNAc
# In short: as §1
# [5] = target: Gal(b1-4)GlcNAc(b1-3)Gal(b1-4)GlcNAc(b1-3)Gal(b1-4)GlcNAc(b1-3)Gal(b1-4)GlcNAc(b1-3)Gal(b1-4)GlcNAc(b1-2)Man(a1-3)[Gal(b1-4)GlcNAc(b1-3)Gal(b1-4)GlcNAc(b1-3)Gal(b1-4)GlcNAc(b1-3)Gal(b1-4)GlcNAc(b1-3)Gal(b1-4)GlcNAc(b1-2)Man(a1-6)]Man(b1-4)GlcNAc(b1-4)[Fuc(a1-6)]GlcNAc
# In short: as §1
# Gal6S(b1-3)GlcNAc6S = target: Gal6S(b1-3)GlcNAc6S
# In short: as §1
# GalNAc(b1-4)GlcNAc = target: GalNAc(b1-4)GlcNAc
# In short: as §1
# GalNAc3S(b1-4)GlcNAc = target: GalNAc3S(b1-4)GlcNAc
# In short: as §1
# [6] = target: GlcNAc(a1-3)Gal(b1-4)GlcNAc
# In short: as §1
# [7] = target: GlcNAc(b1-3)Gal(b1-4)GlcNAc(b1-3)Gal(b1-4)GlcNAc(b1-3)Gal(b1-4)GlcNAc(b1-3)Gal(b1-4)GlcNAc(b1-2)Man(a1-3)[GlcNAc(b1-3)Gal(b1-4)GlcNAc(b1-3)Gal(b1-4)GlcNAc(b1-3)Gal(b1-4)GlcNAc(b1-3)Gal(b1-4)GlcNAc(b1-2)Man(a1-6)]Man(b1-4)GlcNAc(b1-4)[Fuc(a1-6)]GlcNAc
# In short: as §1
# GlcNAc(b1-3)GalNAc = target: GlcNAc(b1-3)GalNAc
# In short: as §1
# Man(a1-2)Man(a1-3)Man = target: Man(a1-2)Man(a1-3)Man
# In short: as §1
# Neu5Ac(a2-3)Gal = target: Neu5Ac(a2-3)Gal
# In short: as §1
# [8] = target: Neu5Ac(a2-3)Gal(b1-3)GalNAc
# In short: as §1
# [9] = target: Neu5Ac(a2-3)Gal(b1-3)GlcNAc(b1-3)Gal(b1-4)GlcNAc
# In short: as §1
# [10] = target: Neu5Ac(a2-3)Gal(b1-3)[Neu5Ac(a2-6)]GlcNAc(b1-3)[Fuc(a1-3)[Gal(b1-4)]GlcNAc(b1-6)]Gal(b1-4)Glc
# In short: as §1
# [11] = target: Neu5Ac(a2-3)Gal(b1-4)GlcNAc(b1-3)Gal(b1-4)GlcNAc(b1-3)Gal(b1-4)GlcNAc(b1-2)Man(a1-3)[Neu5Ac(a2-3)Gal(b1-4)GlcNAc(b1-3)Gal(b1-4)GlcNAc(b1-3)Gal(b1-4)GlcNAc(b1-2)Man(a1-6)]GalNAc
# In short: as §1
# [12] = target: Neu5Ac(a2-3)Gal(b1-4)[Fuc(a1-3)]GlcNAc(b1-3)GalNAc
# In short: as §1
# [13] = target: Neu5Ac(a2-3)Gal6S(b1-4)[Fuc(a1-3)]GlcNAc
# In short: as §1
# [14] = target: Neu5Ac(a2-6)Gal(b1-3)GlcNAc(b1-3)[Gal(b1-4)GlcNAc(b1-6)]Gal(b1-4)Glc
# In short: as §1
# [15] = target: Neu5Ac(a2-6)Gal(b1-4)GlcNAc(b1-2)Man(a1-6)[GlcNAc(b1-2)Man(a1-3)]Man(b1-4)GlcNAc(b1-4)GlcNAc
# In short: as §1
# [16] = target: Neu5Ac(a2-6)Gal(b1-4)GlcNAc(b1-3)Gal(b1-4)[Fuc(a1-3)]GlcNAc(b1-3)Gal(b1-4)[Fuc(a1-3)]GlcNAc
# In short: as §1
# Neu5Ac(a2-8)Neu5Ac = target: Neu5Ac(a2-8)Neu5Ac
# In short: as §1
# [17] = target: Neu5Gc(a2-3)Gal(b1-3)[Fuc(a1-4)]GlcNAc
# In short: as §1
# [18] = target: Neu5Gc(a2-3)Gal(b1-4)GlcNAc(b1-3)Gal(b1-4)GlcNAc(b1-2)Man(a1-3)[Neu5Gc(a2-3)Gal(b1-4)GlcNAc(b1-3)Gal(b1-4)GlcNAc(b1-2)Man(a1-6)]Man(b1-4)GlcNAc(b1-4)GlcNAc
# In short: as §1
binder,measurement,setting,value
B1,glycan array binding signal (z-score),[1],2.19
same,glycan array binding signal (z-score),[2],2.51
same,glycan array binding signal (z-score),[3],2.08
same,glycan array binding signal (z-score),[4],1.71
same,glycan array binding signal (z-score),[5],2.17
same,glycan array binding signal (z-score),Gal6S(b1-3)GlcNAc6S,1.52
same,glycan array binding signal (z-score),GalNAc(b1-4)GlcNAc,0.462
same,glycan array binding signal (z-score),GalNAc3S(b1-4)GlcNAc,-0.743
same,glycan array binding signal (z-score),[6],-0.677
same,glycan array binding signal (z-score),[7],4.28
same,glycan array binding signal (z-score),GlcNAc(b1-3)GalNAc,-0.454
same,glycan array binding signal (z-score),Man(a1-2)Man(a1-3)Man,0.369
same,glycan array binding signal (z-score),Neu5Ac(a2-3)Gal,-0.022
same,glycan array binding signal (z-score),[8],-0.368
same,glycan array binding signal (z-score),[9],-0.526
same,glycan array binding signal (z-score),[10],-0.176
same,glycan array binding signal (z-score),[11],9.02
same,glycan array binding signal (z-score),[12],5.66
same,glycan array binding signal (z-score),[13],-0.29
same,glycan array binding signal (z-score),[14],0.078
same,glycan array binding signal (z-score),[15],-0.141
same,glycan array binding signal (z-score),[16],-0.32
same,glycan array binding signal (z-score),Neu5Ac(a2-8)Neu5Ac,-0.459
same,glycan array binding signal (z-score),[17],-0.469
same,glycan array binding signal (z-score),[18],-0.11
